{"source": "paper PMC12670160", "about": "“A drug-repurposing screen of FDA- and EMA-approved drugs identifies two NF-κB inhibitors active against eumycetoma” (Journal of Antimicrobial Chemotherapy, 2025)", "note": "Where a name gives a salt, the structure may show the parent alone. Out of some 5,300 compounds screened, about 130 (2.5%) showed an effect of 50% or more. The sample holds strong results, similar compounds and a random draw of the others, so the mix is not that of the screen.", "data": [{"tested_on": "M. mycetomatis strain mm55", "conditions": "primary screen, metabolic activity vs growth control; 96 h, 2 µM; inhibitor", "units": {"% viability": "%"}, "values": [{"smiles": "Nc1nc2nc[nH]c2c(=S)[nH]1", "note": "[ONC0003925, tioguanine]", "% viability": 107.9}, {"smiles": "CN1C2C[C@H](OC(=O)[C@H](CO)c3ccccc3)C[C@@H]1[C@@H](O)C2", "note": "[ONC0003283, anisodamine hydrobromide]", "% viability": 41.57}, {"smiles": "Cc1c(S(=O)(=O)O)oc2c1C(=O)C(=O)c1c-2ccc2c1CCCC2(C)C", "note": "[ONC0003377, sodiumtanshinoneiiasulfonate]", "% viability": 55.5}, {"smiles": "COC(=O)C1=C(C)NC(C)=C(C(=O)O[C@@H]2CCCN(Cc3ccccc3)C2)[C@@H]1c1cccc([N+](=O)[O-])c1", "note": "(racemic) [ONC0004618, benidipine hydrochloride]", "% viability": 66.69}, {"smiles": "O=C(Oc1cccc2cccnc12)c1ccccc1", "note": "[ONC0003987, benzoxiquine]", "% viability": 75.23}, {"smiles": "C1CCC(/N=C(\\NC23CC4CC(CC(C4)C2)C3)N2CCOCC2)CC1", "note": "[ONC0002564, pnu37883]", "% viability": 92.95}, {"smiles": "Cc1coc2c1C(=O)C(=O)c1c-2ccc2c1CCCC2(C)C", "note": "[ONC0005254, tanshinone iia tanshinone b]", "% viability": 103.2}, {"smiles": "O=C(CCCS)NC1CCN(C(=O)COc2ccc(Cl)cc2Cl)CC1", "note": "[ONC0005166, krasg12c inhibitor 6]", "% viability": 98.75}, {"smiles": "O=C(O)c1ccc(CN2CCC(CN[C@@H]3C[C@H]3c3ccccc3)CC2)cc1", "note": "[ONC0001137, gsk2879552]", "% viability": 48.21}, {"smiles": "CC(C)(C)c1ccc(S(=O)(=O)/C=C/C#N)cc1", "note": "[bay117085]", "% viability": 1.843}]}]}
